In PubChem BioAssay (Tox21):
Values without a mark were called inactive. Results filed as inconclusive are left out. Entries that show only a call come without a potency. Active and inactive are the calls of the source. Unless noted, calls come from the whole dose curve.

Key:
[1] = Nuclear factor erythroid 2-related factor 2/antioxidant responsive element (Nrf2/ARE) small molecule agonists: qHTS cell viability counter screen in human keratinocytes (AID 1919968; active = well fitted curve in the direction sought with a large enough effect in the repeat runs; an effect the other way counts as inactive or inconclusive; note: nearly all actives have a fitted effect of over 55% in size; note: potency is the fitted concentration of half-maximal effect)
Outline: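 In human HaCaT keratinocytes stably expressing an ARE-driven luciferase, compound exposure lasted 23 h at 37 C under 5% CO2. Viable cells are quantified with a protease-based fluorogenic reagent (CellTiter-Fluor) read 1 h after addition.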

[2] = Nuclear factor erythroid 2-related factor 2/antioxidant responsive element (Nrf2/ARE) small molecule agonists: luciferase reporter gene qHTS assay in human keratinocytes (AID 1919969); note: nearly all actives have a fitted effect of over 35% in size; note: potency is the fitted concentration of half-maximal effect
[3] = target: Gonadotropin-releasing hormone receptor (Homo sapiens) (UniProt P30968); assay: Human gonadotropin-releasing hormone receptor (GnRHR) small molecule agonists, calcium flux assay in GnRHR-HEK293 cells (AID 1920063); note: nearly all actives have a fitted effect of over 35% in size
Sequence of Gonadotropin-releasing hormone receptor (Homo sapiens) (P30968 whole entry, looked up): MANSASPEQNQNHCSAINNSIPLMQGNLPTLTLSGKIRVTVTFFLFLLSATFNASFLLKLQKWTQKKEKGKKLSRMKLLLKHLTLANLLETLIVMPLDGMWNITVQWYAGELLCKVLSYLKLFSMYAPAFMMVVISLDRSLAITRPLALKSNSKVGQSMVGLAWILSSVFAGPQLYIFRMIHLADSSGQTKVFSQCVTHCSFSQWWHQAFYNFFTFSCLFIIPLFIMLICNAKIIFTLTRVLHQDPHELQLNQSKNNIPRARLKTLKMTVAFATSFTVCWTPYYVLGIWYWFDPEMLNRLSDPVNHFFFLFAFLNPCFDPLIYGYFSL
Outline: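 Intracellular calcium rise is the read-out: engineered human GnRHR HEK293 cells, dye-loaded, are exposed to DMSO-dissolved compounds and fluorescence at Ex/Em 480/540 is tracked for 3 min.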

[4] = target: KiSS-1 receptor (Homo sapiens) (UniProt Q969F8); assay: Human kisspeptin (KISS1R) small molecule agonists, calcium flux assay in KISS1R-HEK293 cells (AID 1920064; active = well fitted curve in the direction sought with a large enough effect in the repeat runs; an effect the other way counts as inactive or inconclusive)
Sequence of KiSS-1 receptor (Homo sapiens) (Q969F8 whole entry, looked up): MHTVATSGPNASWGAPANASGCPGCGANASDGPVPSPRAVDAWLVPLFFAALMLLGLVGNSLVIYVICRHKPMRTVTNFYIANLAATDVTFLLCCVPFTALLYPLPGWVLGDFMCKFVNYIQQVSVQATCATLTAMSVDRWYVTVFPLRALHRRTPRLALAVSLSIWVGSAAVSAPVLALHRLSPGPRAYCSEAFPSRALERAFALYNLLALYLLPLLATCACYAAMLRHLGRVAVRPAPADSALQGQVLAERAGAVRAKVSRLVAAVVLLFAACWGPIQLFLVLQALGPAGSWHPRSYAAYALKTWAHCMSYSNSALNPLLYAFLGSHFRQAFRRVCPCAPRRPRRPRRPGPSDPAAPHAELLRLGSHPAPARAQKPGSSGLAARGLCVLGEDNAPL
Outline: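 Concentration-response testing used 15 concentrations in triplicate on human KISS1R-expressing HEK293 cells. Calcium-dependent fluorescence (Ex/Em 480/540) was followed kinetically for 3 min after compound transfer.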

[5] = G protein-coupled receptor (GPCR) small molecule agonists, calcium flux assay: HEK293 wild type cell line counter screen (AID 1920065)
Outline: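 Fluorescence intensity signals activation. After overnight (18 h) culture and a 1 h calcium dye load at 37 C, compounds are added by pin tool and the plate read at 480/540 nm for 3 min in 1 s steps.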

[6] = p53 small molecule agonists, cell-based qHTS assay with rat liver microsomes (AID 1963578)
Outline: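 Read-out is beta-lactamase reporter fluorescence (LiveBLAzer, 2 h, room temperature, dark) in p53RE-bla cells treated 16 h at 37 C with compound, rat liver microsomes and NADPH, both 0.5 mg/mL final.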

[7] = p53 small molecule agonists, cell-based qHTS assay with human liver microsomes: qHTS cell viability counter screen (AID 1963579); note: nearly all actives have a fitted effect of over 45% in size
Outline: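 Cells carrying the p53 response-element beta-lactamase reporter are treated for 16 h at 37 C with test compounds in the presence of human liver microsomes and NADPH (both 0.5 mg/mL final); ATP-based CellTiter-Glo luminescence then reports viability.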

[8] = p53 small molecule agonists, cell-based qHTS assay with rat liver microsomes: qHTS cell viability counter screen (AID 1963580); note: nearly all actives have a fitted effect of over 45% in size
Outline: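 Luminescent ATP readout (CellTiter-Glo, 30 min at room temperature) reports viability of p53RE-bla HCT-116 cells after 16 h at 37 C with test compounds under metabolic activation by rat liver microsomes and NADPH at 0.5 mg/mL final each.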

[9] = p53 small molecule agonists, cell-based qHTS assay: qHTS cell viability counter screen (AID 1963581); note: nearly all actives have a fitted effect of over 45% in size
Outline: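 Luminescence from CellTiter-Glo, reflecting ATP content, serves as the cytotoxicity measure; it is taken after the 2 h reporter substrate step in HCT-116 p53RE-bla cells dosed for 16 h at 37 C.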

[10] = p53 small molecule agonists, cell-based qHTS assay (AID 1963582; active = well fitted activation curve with a large enough effect in the signal ratio in the repeat runs, not every such curve was filed as active; the % refers to the signal ratio)
Outline: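 After plating, p53RE-bla cells sat 5 h in the incubator; compounds or DMSO vehicle were pinned in; a 16 h incubation at 37 C followed; FRET substrate was added and, 2 h later at RT, fluorescence was measured.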

[11] = target: 5-hydroxytryptamine receptor 2A (Homo sapiens) (UniProt P28223); assay: 5-hydroxytryptamine receptor 2A (HTR2A) small molecule agonists, cell-based qHTS assay (AID 1963587); note: nearly all actives have a fitted effect of over 30% in size
Sequence of 5-hydroxytryptamine receptor 2A (Homo sapiens) (P28223 whole entry, looked up): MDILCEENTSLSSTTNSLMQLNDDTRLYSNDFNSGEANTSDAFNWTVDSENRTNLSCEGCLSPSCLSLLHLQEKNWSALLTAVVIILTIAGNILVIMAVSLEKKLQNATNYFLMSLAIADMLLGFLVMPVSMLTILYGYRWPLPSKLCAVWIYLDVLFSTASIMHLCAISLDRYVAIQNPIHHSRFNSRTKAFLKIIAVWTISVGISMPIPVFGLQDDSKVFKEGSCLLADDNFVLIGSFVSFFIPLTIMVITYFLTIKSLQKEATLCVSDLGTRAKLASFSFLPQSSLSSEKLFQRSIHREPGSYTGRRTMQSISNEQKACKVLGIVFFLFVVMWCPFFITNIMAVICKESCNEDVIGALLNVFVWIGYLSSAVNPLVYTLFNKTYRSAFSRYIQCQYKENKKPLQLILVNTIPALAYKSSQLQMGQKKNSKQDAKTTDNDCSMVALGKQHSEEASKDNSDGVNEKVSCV
Outline: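 HTR2A-CHO cells, plated 18 h at 37 C/5% CO2, dye-loaded 1 h at 37 C; compounds in DMSO added by pin tool (agonist mode). Intracellular calcium flux read as kinetic fluorescence on FDSS over 2 min at 1 s intervals.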

[12] = target: Muscarinic acetylcholine receptor M1 (Homo sapiens) (UniProt P11229); assay: Cholinergic receptor muscarinic 1 (CHRM1) small molecule agonists, cell-based qHTS assay (AID 1963589); note: nearly all actives have a fitted effect of over 35% in size
Sequence of Muscarinic acetylcholine receptor M1 (Homo sapiens) (P11229 whole entry, looked up): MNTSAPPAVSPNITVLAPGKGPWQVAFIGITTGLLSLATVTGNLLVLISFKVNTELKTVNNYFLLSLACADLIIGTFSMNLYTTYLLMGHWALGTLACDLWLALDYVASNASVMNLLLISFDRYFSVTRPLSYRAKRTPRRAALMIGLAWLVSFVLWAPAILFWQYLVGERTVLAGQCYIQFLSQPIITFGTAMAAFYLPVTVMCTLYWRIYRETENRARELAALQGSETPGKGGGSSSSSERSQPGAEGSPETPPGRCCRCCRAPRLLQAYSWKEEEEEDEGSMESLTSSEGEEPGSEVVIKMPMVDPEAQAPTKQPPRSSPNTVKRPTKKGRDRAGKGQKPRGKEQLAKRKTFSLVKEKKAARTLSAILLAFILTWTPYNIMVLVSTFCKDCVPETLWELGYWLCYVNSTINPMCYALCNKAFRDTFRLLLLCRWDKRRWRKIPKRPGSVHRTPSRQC
Outline: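 Fluorescent calcium dye reports M1 activation in stably transfected CHO cells. Compounds, 15 concentrations, added after 1 h dye loading at 37 C; kinetic reading at 1 sec intervals.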

[13] = cAMP Responsive Elements (CRE) small molecule agonists, cell-based qHTS assay (AID 1963590)
Outline: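 Compound exposure lasted 3 h at 37 C/5% CO2 in CRE-bla HEK 293T cells grown in assay medium with 10% dialyzed FBS and 25 mM HEPES. Reporter signal came from LiveBLAzer B/G FRET substrate, 2 h, room temperature.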

[14] = cAMP Responsive Elements (CRE) small molecule antagonists, cell-based qHTS assay (AID 1963591; active = well fitted inhibition curve with a large enough effect in the signal ratio in the repeat runs, not every such curve was filed as active; the % refers to the signal ratio)
Outline: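 Stimulation used NKH477 at a final 0.25 uM for 3 h in compound-treated CRE-bla HEK293T cells, seeded 18 h beforehand. Reporter activity was measured with LiveBLAzer B/G FRET substrate after 2 h at room temperature.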

[15] = target: Beta-2 adrenergic receptor (Homo sapiens) (UniProt P07550); assay: Adrenergic beta2 receptor (ADRB2) small molecule antagonists, cell-based qHTS assay (AID 1963592); note: series mostly up to about 92 µM; nearly all actives have a fitted effect of over 50% in size
Sequence of Beta-2 adrenergic receptor (Homo sapiens) (P07550 whole entry, looked up): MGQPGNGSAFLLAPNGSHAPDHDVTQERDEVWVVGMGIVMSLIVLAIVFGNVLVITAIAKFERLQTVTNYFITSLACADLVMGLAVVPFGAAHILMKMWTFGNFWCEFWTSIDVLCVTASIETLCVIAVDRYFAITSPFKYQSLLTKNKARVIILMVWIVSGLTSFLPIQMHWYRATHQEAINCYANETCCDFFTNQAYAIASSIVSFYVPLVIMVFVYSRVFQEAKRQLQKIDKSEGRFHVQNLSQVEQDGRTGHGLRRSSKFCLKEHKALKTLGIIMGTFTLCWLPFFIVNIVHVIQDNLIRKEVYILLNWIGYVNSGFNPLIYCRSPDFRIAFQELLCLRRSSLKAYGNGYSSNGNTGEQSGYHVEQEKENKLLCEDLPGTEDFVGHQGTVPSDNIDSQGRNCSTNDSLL
Outline: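 Assay format: CHO-ADRB2 cells, 18-20hr seeding at 37C/5% CO2, then compound plus 1nM isoproterenol agonist mix for 0.5hr RT. Homogeneous time-resolved fluorescence cAMP detection after 1hr, expressed as 665/615 nm ratio.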

[16] = target: D(2) dopamine receptor (Homo sapiens) (UniProt P14416); assay: Dopamine D2 receptor (DRD2) small molecule agonists, cell-based qHTS assay (AID 1963594); note: nearly all actives have a fitted effect of over 35% in size
Sequence of D(2) dopamine receptor (Homo sapiens) (P14416 whole entry, looked up): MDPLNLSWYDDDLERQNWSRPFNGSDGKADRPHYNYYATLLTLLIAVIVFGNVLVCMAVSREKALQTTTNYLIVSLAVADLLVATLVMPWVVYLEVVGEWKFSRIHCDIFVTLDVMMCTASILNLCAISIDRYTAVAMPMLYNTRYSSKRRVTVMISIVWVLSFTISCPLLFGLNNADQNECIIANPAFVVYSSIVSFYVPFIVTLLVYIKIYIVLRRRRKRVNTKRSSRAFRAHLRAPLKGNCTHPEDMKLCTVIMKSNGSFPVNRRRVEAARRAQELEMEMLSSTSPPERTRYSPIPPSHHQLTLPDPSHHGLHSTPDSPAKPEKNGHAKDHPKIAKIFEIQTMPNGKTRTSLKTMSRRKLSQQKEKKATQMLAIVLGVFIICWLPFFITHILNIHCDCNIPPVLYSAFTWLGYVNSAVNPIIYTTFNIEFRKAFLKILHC
Outline: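 HEK293 cells stably expressing DRD2 were cultured 24 h at 37 C, then given Ro20-1724 (0.1 mM final) and compounds for 10 min at room temperature. NKH477 (200nM) was then added for 30 min. cAMP was read by HTRF.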

[17] = target: D(2) dopamine receptor (Homo sapiens) (UniProt P14416); assay: Dopamine D2 receptor (DRD2) small molecule antagonists, cell-based qHTS assay (AID 1963595; active = well fitted inhibition curve with a large enough effect in the signal ratio in the repeat runs, with a control signal flat; the % refers to the signal ratio)
Outline: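 In this cell-based antagonist screen, compounds act for 10 min at room temperature before a 30 min challenge with 12 nM quinpirole and 200 nM NKH477. cAMP is quantified by HTRF competition in DRD2-HEK293 cells containing 0.1 mM Ro20-1724.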

[18] = target: 5-hydroxytryptamine receptor 2A (Homo sapiens) (UniProt P28223); assay: 5-hydroxytryptamine receptor 2A (HTR2A) small molecule antagonists, cell-based qHTS assay (AID 1963586); note: nearly all actives have a fitted effect of over 45% in size
Outline: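 CHO cells stably expressing human HTR2A were plated for 18 h at 37 C, then loaded with calcium dye for 1 h. Compounds were preincubated 5 min at room temperature before DOI (4 nM solution) was added. Kinetic fluorescence was read for 3 min.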

[19] = target: Muscarinic acetylcholine receptor M1 (Homo sapiens) (UniProt P11229); assay: Cholinergic receptor muscarinic 1 (CHRM1) small molecule antagonists, cell-based qHTS assay (AID 1963588); note: nearly all actives have a fitted effect of over 40% in size
Outline: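 Compounds were tested at 15 concentrations in three independent runs. Dye-loaded CHRM1-CHO cells were exposed 5 min at room temperature before stimulation by acetylcholine added at 50nM. Intracellular calcium was read kinetically on FDSS for 3 min.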

| SMILES | Potency [1] | Potency [2] | Potency [3] | outcome [4] | outcome [5] | Potency [6] | Potency [7] | Potency [8] | Potency [9] | Potency [10] | Potency [11] | Potency [12] | Potency [13] | Potency [14] | Potency [15] | Potency [16] | Potency [17] | Potency [18] | Potency [19] |
| --- | --- | --- | --- | --- | --- | --- | --- | --- | --- | --- | --- | --- | --- | --- | --- | --- | --- | --- | --- |
| C=C(C)C(=O)OCC[N+](C)(C)C | inactive | 60.9 µM (active) | inactive | inactive | inactive | inactive | inactive | inactive | inactive | inactive | inactive | inactive | inactive | inactive | inactive | inactive | inactive |  |  |
| CCCc1nn(C)c2c(=O)[nH]c(-c3cc(S(=O)(=O)N4CCN(C)CC4)ccc3OCC)nc12 | inactive | inactive | inactive | inactive | inactive | inactive | inactive | inactive | inactive | inactive |  |  | inactive | inactive | inactive | inactive | inactive |  |  |
| Cc1c(C)c2c(c(C)c1OC(=O)CCC(=O)OCCO)CC[C@@](C)(CCC[C@H](C)CCC[C@H](C)CCCC(C)C)O2 | 26.6 µM (active) | inactive | inactive | inactive | inactive | inactive | inactive | inactive | inactive | inactive | inactive |  |  |  | inactive | inactive | inactive | inactive |  |
| O=NN(CCCl)C(=O)NCCCl | inactive | inactive | inactive | inactive | inactive | inactive | inactive | inactive | inactive | inactive |  |  | inactive | inactive | inactive | inactive | inactive |  |  |
| O=C(N[C@@H](Cc1ccccc1)[C@@H](O)C(=O)N1C[C@@H](O)[C@@H](O)C1)c1cc2cc(Cl)ccc2[nH]1 | inactive | inactive | inactive | inactive | inactive | inactive | inactive | inactive | inactive | inactive | inactive | inactive |  | inactive | inactive | inactive | inactive | inactive | inactive |
| CCCCC(=O)OCC(=O)[C@H]1[C@H](C)C[C@H]2[C@@H]3C[C@H](F)C4=CC(=O)C=C[C@]4(C)[C@@]3(F)[C@@H](O)C[C@@]21C | inactive | inactive | inactive | inactive | inactive | inactive | inactive | inactive | inactive | inactive | inactive | inactive |  | inactive | inactive | inactive |  | inactive | inactive |
| Cc1c(C)c2c(c(C)c1O)CC[C@@](C)(CCC[C@H](C)CCC[C@H](C)CCCC(C)C)O2 | inactive | inactive | inactive | inactive | inactive | inactive | inactive | inactive | inactive | inactive |  |  | inactive | inactive |  | inactive | inactive |  |  |
| N#Cc1ccc(C(=O)O)cc1 | inactive | inactive | inactive | inactive | inactive | inactive | inactive | inactive | inactive | inactive | inactive | inactive | inactive |  | inactive | inactive | inactive | inactive |  |
